Here are results for 22 compounds from PubChem BioAssay (NCI).

The nature of test [1]: NCI Yeast Anticancer Drug Screen. Data for the rad50 strain (AID 155).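 Also: 0% = growth of vehicle-only cultures of the same strain.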 The following applies: S. cerevisiae rad50 strain growth inhibition; at 50.0 µM; stronger effect = higher value. The method in brief:
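Cells are treated with compound, grown, and their growth is then scored against vehicle-only cultures of the same repair-deficient yeast strain.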

Test [2] is described as follows: NCI Yeast Anticancer Drug Screen. Data for the mec2-1 strain (AID 157). The following applies: S. cerevisiae mec2-1 strain, at 50.0 µM, stronger effect = higher value. In a few lines:
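Yeast mec2-1 mutant treated with compound. Readout: growth inhibition vs vehicle controls.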

Test [3] in a line: NCI Yeast Anticancer Drug Screen. Data for the sgs1 mgt1 strain (AID 161).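 Also: 0% = growth of cultures given vehicle only.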 As to conditions: S. cerevisiae sgs1 mgt1 strain, at 50.0 µM, stronger effect = higher value. In a few lines: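 Test agents were incubated with a DNA-repair-mutant yeast strain. Growth was then read and compared against vehicle-treated controls.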
Test [4] is described as follows: NCI Yeast Anticancer Drug Screen. Data for the cln2 rad14 strain (AID 165).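 Also: 0% = growth equal to vehicle treated cultures.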 The following applies: S. cerevisiae cln2 rad14 strain, at 50.0 µM, stronger effect = higher value. In a few lines: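 cln2 rad14 yeast strain; compound exposure; growth inhibition read vs vehicle controls.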
The nature of test [5]: NCI Yeast Anticancer Drug Screen. Data for the bub3 strain (AID 167). The following applies: S. cerevisiae bub3 mutant strain, at 50.0 µM, stronger effect = higher value. The method in brief: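 Part of a panel of yeast mutants defective in DNA damage repair or cell cycle regulation. Each strain is grown with compound, and inhibition is calculated relative to solvent-treated cultures.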

The nature of test [6]: NCI Yeast Anticancer Drug Screen. Data for the mlh1 rad18 strain (AID 175). As to conditions: S. cerevisiae mlh1 rad18 strain growth inhibition; at 50.0 µM; stronger effect = higher value. In a few lines: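 Yeast w/ defined DNA-repair lesions; compound exposure; growth vs vehicle controls → % inhibition.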

Compounds without any hit were thinned out: in the full panel of roughly 79,000, 15% have a hit. Unmarked numbers belong to inactive results. Active and inactive are the calls of the source. Rule as the data show it: active = growth inhibition above about 70%; inactive = the rest.

In the case of `CCCCCCCCCCC(C)Br` (configuration not stated), the growth inhibition in test [1] is 19.9%; in test [2] it was -12.1%; in test [3], 10.3%; in test [4] it was 1.3%; in test [5], 28.6%; in test [6], 1.75%.
For `Nc1nc(N)c2cc(S(=O)(=O)c3cccc(C(F)(F)F)c3)ccc2n1`, the growth inhibition in test [1] was 34%; in test [2], 24.9%; in test [3], 7.4%; in test [4], 11.2%; in test [5] it was -15.4%; in test [6], -59.4%.
Consider `O=[N+]([O-])c1ccc(CO)cc1`, for which the growth inhibition was 0.15% in test [1]; 0.35% in test [2]; 8.85% in test [3]; 6.75% in test [4]; 22.1% in test [5]; 4.1% in test [6].
Regarding `OC(c1ccccn1)C(O)c1ccccn1` (configuration not stated), the growth inhibition in test [1] was -2.55%; in test [2], -4.45%; in test [3], -0.6%; in test [4], -9%; in test [5], -5.6%; in test [6] it was 3.2%.
Turning to `O=C(N/N=C/c1ccccc1O)Nc1nn[nH]n1`, the growth inhibition in test [1] is -15.8%; in test [2] it was -10.2%; in test [3] it was 16.1%; in test [4], -7.8%; in test [5], 0.85%; in test [6], 9%.
On to `CC(C)=CC(=O)OC(=O)C=C(C)C`, for which the growth inhibition is -25.3% in test [1]; -48.4% in test [2]; -21.2% in test [3]; 1.8% in test [4]; -36.6% in test [5]; -8.65% in test [6].
As to `CC(=O)c1ccc2c(ccc3ccccc32)c1`, the growth inhibition in test [1] is -13.1%; in test [2], -16.3%; in test [3], -12.6%; in test [4], -14.6%; in test [5], -5.4%; in test [6], 3.9%.
As for `O=C(O)c1ccnc(Br)c1`, the growth inhibition was -3.05% in test [1]; -0.05% in test [2]; -31.1% in test [3]; 11.7% in test [4]; -27.3% in test [5]; -14.2% in test [6].
As to `CCC/C=C(\C)C(C)(C#N)C(=O)OCC` (configuration not stated), the growth inhibition in test [1] was 3.1%; in test [2], -8.45%; in test [3] it was 10.8%; in test [4], -1.35%; in test [5], -17.7%; in test [6], -29.9%.
Consider `NC(=S)NN=C1CCCC1`, for which the growth inhibition was 2.2% in test [1]; -5.8% in test [2]; 4.75% in test [3]; -19.6% in test [4]; -2.45% in test [5]; 7.75% in test [6].
On to `Cc1ncc(C#N)c(N)n1`, for which the growth inhibition in test [1] is -24.9%; in test [2], -18%; in test [3], 12.9%; in test [4], -7.1%; in test [5] it was -3.05%; in test [6], -5.4%.
Take `COC(=O)Nc1nc2ccc(C(=O)c3cccs3)cc2[nH]1`: the growth inhibition in test [1] was -1.25%; in test [2] it was 33.4%; in test [3], 17.5%; in test [4], -35%; in test [5], 24.4%; in test [6], 19%.
Consider `COc1cc2c(cc1OC)[C@H](C(=O)O)[C@@H](c1ccc(OC(C)C)c(OC)c1)N(C)C2=O`, for which the growth inhibition in test [1] is 6.05%; in test [2] it was -10%; in test [3] it was 7.2%; in test [4] it was -15.2%; in test [5] it was 15.4%; in test [6] it was -9.05%.
As to `Oc1ccc2c(c1)OCC1(O)Cc3cc(O)c(O)cc3C21` (configuration not stated), the growth inhibition in test [1] is 3.9%; in test [2], -2.4%; in test [3] it was 10.3%; in test [4] it was 3.6%; in test [5] it was 9.75%; in test [6] it was -3.8%.
Consider `Nc1nc(N)c(N=Nc2ccc(C(=O)O)cc2)c(N)n1`, for which the growth inhibition in test [1] was -3.65%; in test [2], 7.35%; in test [3], 3%; in test [4], 19.6%; in test [5], 19%; in test [6] it was 22.4%.
In the case of `CCOC(=O)C1=C(C)NC(=O)NC1c1cccs1` (configuration not stated), the growth inhibition in test [1] is -11.2%; in test [2], -26.9%; in test [3], -14.4%; in test [4], 5.5%; in test [5] it was -14.2%; in test [6] it was -20.1%.
Consider `O=C(CCNNC(=O)c1ccncc1)NCc1ccccc1`, for which the growth inhibition was 8.25% in test [1]; 11.6% in test [2]; 11.9% in test [3]; -46% in test [4]; -9.8% in test [5]; 7.3% in test [6].
For the compound `N=c1c(C(=O)OCc2ccccc2)ncc(CCl)n1O`, the growth inhibition in test [1] was 37.3%; in test [2], 80.5% (active); in test [3], 72.2% (active); in test [4] it was 22.9%; in test [5] it was 73.2% (active); in test [6] it was 77.8% (active).
Consider `CC1(O)OC(COc2ccc(Cl)cc2)COC1O` (configuration not stated), for which the growth inhibition in test [1] was 0.55%; in test [2], -8.65%; in test [3], 4.7%; in test [4], 8.55%; in test [5], -9.7%; in test [6] it was 18.9%.
On to `CC1Cc2ccccc2O1` (configuration not stated), for which the growth inhibition in test [1] is 2.7%; in test [2] it was 0.35%; in test [3], -3.7%; in test [4], -2.35%; in test [5] it was 2.9%; in test [6], 11%.
Regarding `O=C(CN1CCNCC1)N1CCOCC1`, the growth inhibition in test [1] is -25.6%; in test [2], -25.1%; in test [3], -17.8%; in test [4], -23.9%; in test [5], -16.7%; in test [6] it was -13.8%.
Consider `COc1cc2nc3cc([N+](=O)[O-])ccc3c(Cl)c2cc1OC`, for which the growth inhibition is -14.8% in test [1]; -20.9% in test [2]; -19.7% in test [3]; 4.3% in test [4]; -14.2% in test [5]; 7.6% in test [6].
